Most compounds without a hit are left out; they make up all but 3% or so of the library.
Peg3 promoter: inhibitors of Peg3 promoter; 360,000 tested, 1.7% active; HeLa PEG-Prom luciferase reporter, luminescence, overnight; inhibition, % at 20 µM;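 active = inhibition of at least 50% at 20 µM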
CF NFkB block: cystic fibrosis NF-kB activation inhibition; inhibition, % at 5 µM; AID 588850; KKLEB NF-kB-GFP reporter, PAF-induced, GFP fluorescence overnight; 360,000 tested, 0.86% active;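 active = at least 50% inhibition at 5 µM, scaled per plate between neutral and stimulator controls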;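 note: PAF is a Pseudomonas aeruginosa culture filtrate used as stimulus; plate controls were PAF-stimulated DMSO wells for no effect and unstimulated DMSO wells for full effect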
HIF-2a block: blocks HIF-2a reporter activity; inhibition, % at 18.8 µM; 360,000 tested, 0.72% active; AID 624352; 786-0 RCC cells HIF-2a reporter, luciferase luminescence, overnight;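 active = inhibition of the luminescence signal of 40% or more relative to plate controls, in a single-dose primary screen at 18.75 µM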
ABHD5-PLIN5 inh: inhibitors of human ABHD5-perilipin-5 interaction; Q00G26+Q8WTS1; Split G. princeps luciferase complementation, luminescence, 4 h; inhibition, % at 4 µM; 360,000 tested, 0.78% active;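 active = inhibition above the mean inhibition across every tested compound plus 3 SD, cut at about 22% in these data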;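 note: 0% = DMSO only wells and the 100% control is not disclosed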
MITF TRPM1 inh: inhibitors of MITF-driven TRPM1 promoter in melanoma cells; SK-MEL-5 TRPM1 promoter luciferase, 24 h; 330,000 tested, 0.83% active; inhibition, % at 12.5 µM;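 active = mean inhibition across replicates of 60% or more, whatever share of single replicates reaches that level; inconclusive = some that reach 60%, reason not given; inactive = mean inhibition across replicates below 60%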
KKLEB tox: counter-screen for CF NF-kB inhibitors: cytotoxicity. AID 602141. activity change (cytotoxicity), % at 5 µM. 360,000 tested, 0.36% active. KKLEB CF airway cells viability, ATPlite luminescence, overnight; active compounds read low; cells stimulated with P. aeruginosa culture filtrate;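 active = corrected activity change at or below -50% at 5 µM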
Starred values were filed as active, the others as inactive; ? = inconclusive; . = not tested or not shown.

SMILES	Peg3 promoter	CF NFkB block	HIF-2a block	ABHD5-PLIN5 inh	MITF TRPM1 inh	KKLEB tox
CCC(=O)OCC(=O)[C@@]1(OC(=O)CC)[C@@H](C)C[C@H]2[C@@H]3CCC4=CC(=O)C=C[C@]4(C)[C@@]3(Cl)[C@@H](O)C[C@@]21C	-7	67*	22	-1	-7	30
C=CCn1c(C)cc(C2=NNC(=NC(C)(C)C)SC2)c1C	43	-4	49*	7	79*	-10
C=CCNC(=O)/C(C#N)=C/c1ccccc1OCc1ccc(C(=O)OC)cc1	-61	22	-9	22*	-32	-15
Cc1ccc2nc(N(CCCN(C)C)C(=O)CCc3ccccc3)sc2c1	53*	0	-15	22*	-6	-6
O=C(CSc1ccc(Cl)cc1)NC1CCCC1	-88	-4	-143	-1	-57	2
Cc1ccc(S(=O)(=O)CCc2ccncc2)cc1	-8	-8	-1	0	14	14
CC(=O)C12OC(C)(C)OC1CC1C3CCC4=CC(=O)C=CC4(C)C3(F)C(O)CC12C (stereo unspecified)	-10	79*	25	4	-12	12
O=C(CBr)c1ccc([N+](=O)[O-])c(CS(=O)(=O)c2ccc(Cl)cc2)c1	5	10	25	27*	10	2
CC(=O)c1c(C)[nH]c(C(=O)OCC(=O)N(Cc2ccccc2)C(C)(C)C)c1C	-3	-4	-4	-4	8	-13
COc1ccc(C(=O)N=C2SC3CS(=O)(=O)CC3N2Cc2ccc(F)cc2)cc1 (stereo unspecified)	24	-6	11	1	13	-2
COc1ccc(C(=O)Oc2cccc(Nc3ncnc4ccccc34)c2)cc1OC	7	20	-9	-2	-3	-13
COc1ccc2cc(C(=O)/C=C/c3cc(OC)c(OC)c(OC)c3)ccc2c1	28	-1	6	-3	-2	-9
COc1ccc(NC(=O)CSc2nc3ccccc3c(=O)n2CCCN2CCC(C)CC2)c(OC)c1	69*	17	17	6	-22	-13
COc1ccc2[nH]c(=O)cc(C(=O)O)c2c1	-13	5	16	9	7	3
NNC(=O)c1ccc(CSc2nc3ccccc3[nH]2)cc1	-10	-6	10	12	2	27
O=C(Nc1ccc(-c2nc3ccccc3[nH]2)cc1)c1ccc2c(c1)OCO2	64*	39	-3	-2	39	-34
C[C@H]1CN=C(N(C)C)N1CCCC1CCCCC1	-1	19	-5	-11	6	-2
O=C1C(Cl)=C(N2CCCCC2)C(=O)C(Cl)=C1c1cnc(N2CCCCC2)s1	58*	3	45*	-5	101*	-4
c1ccc2c(-c3cnc4cccnn34)cncc2c1	-5	25	5	-5	.	8
COc1ccc(-c2n(CC(=O)OC3CC(C)CCC3C(C)C)c3ccccc3[n+]2C)cc1 (stereo unspecified)	77*	60*	5	18	91*	-54*
N=c1n(Cc2ccccc2)c2ccccc2n1CC(O)COc1ccccc1 (stereo unspecified)	71*	16	6	-3	38	-18
COc1ccc(N=Nc2ccc(O)c3ncccc23)cc1	-32	3	-39	2	69*	2
COc1cc(NC(=O)c2cccc3c(-c4cccnc4)coc23)cc(OC)c1OC	99*	10	-24	6	.	-14
COc1ccc(/C=N/Nc2ncnc3c2[nH]c2ccc(C)cc23)c(OC)c1OC	73*	9	-10	3	2	-7
COc1ccc(Cn2c(-c3ccc(C)cc3)c[n+]3ccccc23)cc1	3	22	-6	5	78*	-8
SMILES	Peg3 promoter	CF NFkB block	HIF-2a block	ABHD5-PLIN5 inh	MITF TRPM1 inh	KKLEB tox
OC(CNc1ccnc2cc(Cl)ccc12)CNC1CCCCC1 (stereo unspecified)	100*	-7	-30	-5	91*	-4
Nc1cccc(-c2cc3ccccc3oc2=O)c1	-61	2	41*	-3	22	1
Cc1ccc(/C=N/NC(=O)c2cc3c(ccc4ccccc43)o2)o1	-57	-41	-76	3	-31	11
COc1cccc(N=Nc2ccc3cccnc3c2O)c1	-16	-25	-70	7	43	5
CC(C)CN1CCN(CCCOC(=O)Nc2cccc3ccccc23)CC1C (stereo unspecified)	-5	-2	8	0	1	0
Cc1nn(-c2ccccc2)c(C)c1NC(=O)COC(=O)c1cc(Br)ccc1O	1	-1	11	3	-2	2
CN1CCN(C(=O)CCN2C(=O)/C(=C\c3ccc(F)cc3)SC2=S)CC1	15	7	-17	-6	3	12
COC(=O)[C@H]1[C@@H](C)N(Cc2ccccc2)C(=O)N[C@H]1c1ccccc1	-4	-3	-14	-2	-5	20
COCCCNC(=O)CNC(=O)c1nn(-c2ccc(OC)c(Cl)c2)c(=O)c2ccccc12	2	5	6	2	-4	1
COc1cc(/C=C2\SC(c3ccc(C)cc3)=NC2=O)cc(OC)c1O	0	-11	-26	-20	-3	5
Cc1ccc(NS(=O)(=O)c2ccc(Cl)c(C(=O)Nc3ccccc3-c3nc4ccccc4[nH]3)c2)cc1C	40	56*	-22	-8	32	-26
Nc1c(N(CCC2=CCCCC2)C(=O)COc2ccc(F)cc2)c(=O)[nH]c(=O)n1Cc1ccccc1	97*	11	0	-12	92*	-8
COc1ccc(CNCCC(c2ccc(F)cc2)c2ccc(OC)cc2)cc1 (stereo unspecified)	76*	10	3	13	64*	-7
Cc1ccc(C)c(NC(=S)N2CCC(NC(=O)c3ccco3)CC2)c1	4	-12	9	-1	3	2
O=C(COc1cc2oc(=O)c3c(c2cc1Cl)CCC3)Nc1ccc(CN2CCOCC2)cc1	19	-12	-13	6	-6	-3
CNc1ccc(Br)cc(C(=O)/C=C/c2ccc(Cl)cc2Cl)c1=O	62*	10	-2	57*	31	-3
CCc1ccc(/C=C2\SC(=S)N(CCCC(=O)Nc3ccccc3C(=O)O)C2=O)cc1	34	19	81*	-4	10	1
COC(=O)c1ccc(C(=O)N(Cc2ccccc2)c2ccccc2)cc1	19	13	1	2	-1	3
